# Measured values: publication PMC7862700, “An all-to-all approach to the identification of sequence-specific readers for epigenetic DNA modifications on cytosine”
# What was measured:
# Assay in all cases: DAPPL (digital affinity profiling via proximity ligation, sequencing); 10 mM Tris-HCl pH 7.5, 50 mM NaCl, 1 mM DTT, 4% glycerol, room temperature, 30 min; GST-TFs on glutathione beads, 16-mer random dsDNA library, 0.1% formaldehyde crosslink after washing; high values mean tight binding
# Conditions in all cases: protein: recombinant; tags: N-terminal GST; dsDNA, one strand shown
# [1] = biological target: T1, FLI1 (Homo sapiens, UniProt Q01543 1-452)
# T1 sequence: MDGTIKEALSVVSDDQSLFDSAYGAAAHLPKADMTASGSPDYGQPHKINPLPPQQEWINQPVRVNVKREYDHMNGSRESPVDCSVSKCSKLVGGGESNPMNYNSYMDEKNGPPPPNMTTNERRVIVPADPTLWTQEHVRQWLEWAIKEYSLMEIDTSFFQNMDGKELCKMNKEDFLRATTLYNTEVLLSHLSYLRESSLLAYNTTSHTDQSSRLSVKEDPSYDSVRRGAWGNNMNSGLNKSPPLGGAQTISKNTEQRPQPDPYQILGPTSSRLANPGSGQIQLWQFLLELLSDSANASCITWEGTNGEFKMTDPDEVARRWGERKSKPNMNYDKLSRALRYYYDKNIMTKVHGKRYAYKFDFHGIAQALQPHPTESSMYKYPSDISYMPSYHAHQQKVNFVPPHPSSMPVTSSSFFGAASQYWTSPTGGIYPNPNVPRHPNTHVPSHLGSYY
# Summary of the method: (§1)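 Yeast served to express human transcription factors as GST fusions, which were then captured on glutathione beads and labelled with DNA barcodes. Pooled with a tag-only sample, they were incubated with 200 nmole of a 16-mer random double-stranded DNA library for 30 min at room temperature in Tris/NaCl/DTT/glycerol buffer, washed, crosslinked with 0.1% formaldehyde, ligated by proximity, amplified by PCR and sequenced. Dividing each hexamer's read frequency for a factor by its frequency for the tag-only sample gives the binding signal.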
# [2] = biological target: T2, ELK1 (Homo sapiens, UniProt P19419 1-428)
# T2 sequence: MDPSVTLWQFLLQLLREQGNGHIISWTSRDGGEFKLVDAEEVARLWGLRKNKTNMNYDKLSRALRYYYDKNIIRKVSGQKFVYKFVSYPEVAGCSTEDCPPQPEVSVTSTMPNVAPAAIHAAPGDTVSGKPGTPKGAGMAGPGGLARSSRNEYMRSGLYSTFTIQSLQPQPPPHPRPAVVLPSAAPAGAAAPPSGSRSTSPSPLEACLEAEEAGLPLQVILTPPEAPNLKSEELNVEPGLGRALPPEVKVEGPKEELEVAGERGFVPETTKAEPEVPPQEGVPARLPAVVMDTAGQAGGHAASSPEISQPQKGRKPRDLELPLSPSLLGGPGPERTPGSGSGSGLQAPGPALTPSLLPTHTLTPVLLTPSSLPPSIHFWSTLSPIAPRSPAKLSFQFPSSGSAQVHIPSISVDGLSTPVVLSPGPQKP
# Summary of the method: as §1
# [3] = biological target: ELF1 (Homo sapiens, UniProt P32519 1-619)
# ELF1, sequence (P32519 whole entry): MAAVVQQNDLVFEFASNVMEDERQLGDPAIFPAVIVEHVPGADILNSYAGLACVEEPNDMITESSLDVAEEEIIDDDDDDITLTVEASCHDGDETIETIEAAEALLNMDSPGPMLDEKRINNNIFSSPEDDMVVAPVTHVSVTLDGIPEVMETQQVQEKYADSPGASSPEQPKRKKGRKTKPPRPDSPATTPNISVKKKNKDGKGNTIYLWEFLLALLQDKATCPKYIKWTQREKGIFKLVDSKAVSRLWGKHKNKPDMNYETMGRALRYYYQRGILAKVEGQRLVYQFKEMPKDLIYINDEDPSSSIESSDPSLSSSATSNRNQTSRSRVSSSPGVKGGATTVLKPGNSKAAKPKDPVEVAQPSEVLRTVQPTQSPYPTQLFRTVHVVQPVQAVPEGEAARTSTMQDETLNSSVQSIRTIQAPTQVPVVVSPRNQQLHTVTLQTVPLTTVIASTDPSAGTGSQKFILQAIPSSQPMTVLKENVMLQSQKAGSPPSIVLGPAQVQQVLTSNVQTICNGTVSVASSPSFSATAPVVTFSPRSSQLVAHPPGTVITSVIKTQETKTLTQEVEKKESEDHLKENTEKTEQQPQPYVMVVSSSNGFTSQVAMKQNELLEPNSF
# Summary of the method: as §1
# [4] = biological target: T3, EHF (Homo sapiens, UniProt Q9NZC4 1-300)
# T3 sequence: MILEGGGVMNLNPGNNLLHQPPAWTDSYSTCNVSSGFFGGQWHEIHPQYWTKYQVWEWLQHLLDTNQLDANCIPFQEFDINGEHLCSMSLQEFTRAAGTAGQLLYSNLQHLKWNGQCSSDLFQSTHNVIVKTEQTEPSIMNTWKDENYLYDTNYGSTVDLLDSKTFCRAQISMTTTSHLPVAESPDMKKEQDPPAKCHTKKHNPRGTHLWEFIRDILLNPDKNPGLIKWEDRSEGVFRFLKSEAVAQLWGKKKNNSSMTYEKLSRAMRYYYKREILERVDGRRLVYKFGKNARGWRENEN
# Summary of the method: as §1
# [5] = biological target: SPIB (Homo sapiens, UniProt Q01892 1-262)
# SPIB, sequence (Q01892 whole entry): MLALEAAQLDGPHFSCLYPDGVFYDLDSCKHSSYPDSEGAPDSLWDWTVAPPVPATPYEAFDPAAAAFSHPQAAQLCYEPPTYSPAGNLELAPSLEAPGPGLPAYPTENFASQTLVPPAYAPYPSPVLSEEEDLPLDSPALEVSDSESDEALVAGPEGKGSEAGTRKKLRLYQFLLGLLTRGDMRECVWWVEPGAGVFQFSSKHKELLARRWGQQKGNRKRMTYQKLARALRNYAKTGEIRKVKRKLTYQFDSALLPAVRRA
# Summary of the method: as §1
# [6] = biological target: T4, SPIC (Homo sapiens, UniProt Q8N5J4 1-248)
# T4 sequence: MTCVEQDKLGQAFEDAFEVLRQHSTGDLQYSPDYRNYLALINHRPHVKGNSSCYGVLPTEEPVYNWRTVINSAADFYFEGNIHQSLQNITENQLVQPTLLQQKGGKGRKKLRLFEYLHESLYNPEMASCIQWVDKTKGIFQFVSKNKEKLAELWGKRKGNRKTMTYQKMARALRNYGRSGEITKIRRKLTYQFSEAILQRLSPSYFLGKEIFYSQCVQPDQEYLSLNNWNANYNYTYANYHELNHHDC
# Summary of the method: as §1
# [7] = biological target: ELF4 (Homo sapiens, UniProt Q99607 1-663)
# ELF4, sequence (Q99607 whole entry): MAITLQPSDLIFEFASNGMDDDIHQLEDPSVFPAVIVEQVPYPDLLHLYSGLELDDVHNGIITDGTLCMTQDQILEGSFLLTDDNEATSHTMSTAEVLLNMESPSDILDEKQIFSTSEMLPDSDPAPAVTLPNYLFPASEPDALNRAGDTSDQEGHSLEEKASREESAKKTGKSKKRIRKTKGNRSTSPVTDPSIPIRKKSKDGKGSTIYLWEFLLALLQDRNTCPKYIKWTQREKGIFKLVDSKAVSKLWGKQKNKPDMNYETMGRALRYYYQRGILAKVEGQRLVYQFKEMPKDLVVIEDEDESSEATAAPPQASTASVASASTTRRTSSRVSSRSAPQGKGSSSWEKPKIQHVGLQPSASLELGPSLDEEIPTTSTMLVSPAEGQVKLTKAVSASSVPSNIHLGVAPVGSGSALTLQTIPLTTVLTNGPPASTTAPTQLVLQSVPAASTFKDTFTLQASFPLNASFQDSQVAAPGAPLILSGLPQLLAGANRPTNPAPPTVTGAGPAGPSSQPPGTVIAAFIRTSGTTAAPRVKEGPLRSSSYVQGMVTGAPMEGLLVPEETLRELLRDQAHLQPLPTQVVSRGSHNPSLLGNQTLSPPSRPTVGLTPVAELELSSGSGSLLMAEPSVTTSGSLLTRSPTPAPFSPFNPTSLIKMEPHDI
# Summary of the method: as §1
# [8] = biological target: T5, ELK4 (Homo sapiens, UniProt P28324-2 1-405)
# T5 sequence: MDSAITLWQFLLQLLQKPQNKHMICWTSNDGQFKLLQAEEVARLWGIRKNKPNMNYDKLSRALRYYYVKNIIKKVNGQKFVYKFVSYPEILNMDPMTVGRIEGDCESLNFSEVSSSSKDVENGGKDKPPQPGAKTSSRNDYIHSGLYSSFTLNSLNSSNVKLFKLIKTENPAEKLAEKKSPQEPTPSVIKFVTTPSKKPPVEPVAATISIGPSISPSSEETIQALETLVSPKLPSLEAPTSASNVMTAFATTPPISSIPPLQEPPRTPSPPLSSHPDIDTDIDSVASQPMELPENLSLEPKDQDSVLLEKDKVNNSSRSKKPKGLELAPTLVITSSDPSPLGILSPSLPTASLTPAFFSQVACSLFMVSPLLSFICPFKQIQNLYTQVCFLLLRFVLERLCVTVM
# Summary of the method: as §1
# [9] = biological target: ETV1 (Homo sapiens, UniProt P50549 1-477)
# ETV1, sequence (P50549 whole entry): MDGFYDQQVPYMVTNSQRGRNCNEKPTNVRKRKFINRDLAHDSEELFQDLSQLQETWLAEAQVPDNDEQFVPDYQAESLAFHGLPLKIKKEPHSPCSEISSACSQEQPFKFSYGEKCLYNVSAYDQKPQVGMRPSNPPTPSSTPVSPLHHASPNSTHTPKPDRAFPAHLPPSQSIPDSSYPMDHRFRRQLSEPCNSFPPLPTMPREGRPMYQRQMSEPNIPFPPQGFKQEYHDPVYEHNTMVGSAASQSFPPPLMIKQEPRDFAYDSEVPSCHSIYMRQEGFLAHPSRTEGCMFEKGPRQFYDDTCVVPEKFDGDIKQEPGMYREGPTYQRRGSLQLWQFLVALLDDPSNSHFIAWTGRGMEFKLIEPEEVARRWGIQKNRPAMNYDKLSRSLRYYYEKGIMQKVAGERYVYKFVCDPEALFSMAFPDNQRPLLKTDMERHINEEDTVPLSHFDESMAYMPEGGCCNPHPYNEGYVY
# Summary of the method: as §1
# [10] = biological target: T6, ERF (Homo sapiens, UniProt P50548 1-548)
# T6 sequence: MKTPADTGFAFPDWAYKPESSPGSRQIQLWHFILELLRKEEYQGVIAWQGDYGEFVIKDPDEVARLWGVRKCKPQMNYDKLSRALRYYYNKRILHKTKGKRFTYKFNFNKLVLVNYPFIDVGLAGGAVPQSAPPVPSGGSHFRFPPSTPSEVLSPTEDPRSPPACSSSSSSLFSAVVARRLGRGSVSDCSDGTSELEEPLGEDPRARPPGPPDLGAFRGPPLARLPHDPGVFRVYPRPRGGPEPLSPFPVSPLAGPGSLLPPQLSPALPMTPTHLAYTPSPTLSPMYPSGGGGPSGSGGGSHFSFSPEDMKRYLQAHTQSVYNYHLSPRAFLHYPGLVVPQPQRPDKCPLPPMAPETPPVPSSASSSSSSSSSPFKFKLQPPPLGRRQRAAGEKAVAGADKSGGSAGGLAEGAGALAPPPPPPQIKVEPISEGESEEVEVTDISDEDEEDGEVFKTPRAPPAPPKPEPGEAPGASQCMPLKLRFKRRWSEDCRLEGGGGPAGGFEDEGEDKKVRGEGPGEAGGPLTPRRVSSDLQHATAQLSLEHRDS
# Summary of the method: as §1
# [11] = biological target: T7, ETV3L (Homo sapiens, UniProt Q6ZN32 1-361)
# T7 sequence: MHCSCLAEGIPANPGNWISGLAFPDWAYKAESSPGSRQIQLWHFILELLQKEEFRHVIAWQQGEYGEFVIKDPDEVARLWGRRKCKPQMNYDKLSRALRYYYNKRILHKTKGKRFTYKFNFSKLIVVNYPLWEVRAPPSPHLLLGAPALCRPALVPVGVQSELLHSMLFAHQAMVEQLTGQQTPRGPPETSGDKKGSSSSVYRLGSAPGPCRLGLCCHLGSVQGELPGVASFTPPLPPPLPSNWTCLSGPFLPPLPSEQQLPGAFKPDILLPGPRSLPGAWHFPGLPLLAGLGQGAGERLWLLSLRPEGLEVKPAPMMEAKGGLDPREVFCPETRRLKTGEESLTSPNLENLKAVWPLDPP
# Summary of the method: as §1
# [12] = biological target: T8, ETV7 (Homo sapiens, UniProt Q9Y603 1-341)
# T8 sequence: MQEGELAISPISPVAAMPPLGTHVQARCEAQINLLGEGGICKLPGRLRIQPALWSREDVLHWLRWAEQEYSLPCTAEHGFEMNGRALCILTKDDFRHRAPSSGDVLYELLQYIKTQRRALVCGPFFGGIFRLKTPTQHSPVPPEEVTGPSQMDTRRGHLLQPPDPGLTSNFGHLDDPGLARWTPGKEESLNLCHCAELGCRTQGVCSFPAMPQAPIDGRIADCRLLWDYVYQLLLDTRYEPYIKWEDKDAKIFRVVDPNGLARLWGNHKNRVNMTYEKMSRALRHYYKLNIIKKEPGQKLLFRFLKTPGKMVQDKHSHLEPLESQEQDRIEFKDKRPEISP
# Summary of the method: as §1
# [13] = biological target: T9, ETV3 (Homo sapiens, UniProt P41162-2 1-143)
# T9 sequence: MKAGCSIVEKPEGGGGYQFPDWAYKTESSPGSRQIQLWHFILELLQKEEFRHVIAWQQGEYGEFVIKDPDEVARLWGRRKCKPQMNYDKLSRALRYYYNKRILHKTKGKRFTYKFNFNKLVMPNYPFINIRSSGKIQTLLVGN
# Summary of the method: as §1
sequence,measurement,setting,value
GATGGG,binding signal,[1],"1.03 fold enrichment (6-mer frequency, TF over GST control)"
same,binding signal,[2],"1.02 fold enrichment (6-mer frequency, TF over GST control)"
same,binding signal,[3],"1 fold enrichment (6-mer frequency, TF over GST control)"
same,binding signal,[4],"1.02 fold enrichment (6-mer frequency, TF over GST control)"
same,binding signal,[5],"1.12 fold enrichment (6-mer frequency, TF over GST control)"
same,binding signal,[6],"1.08 fold enrichment (6-mer frequency, TF over GST control)"
same,binding signal,[7],"1.01 fold enrichment (6-mer frequency, TF over GST control)"
same,binding signal,[8],"1.01 fold enrichment (6-mer frequency, TF over GST control)"
same,binding signal,[9],"1.04 fold enrichment (6-mer frequency, TF over GST control)"
same,binding signal,[10],"1 fold enrichment (6-mer frequency, TF over GST control)"
same,binding signal,[11],"1.02 fold enrichment (6-mer frequency, TF over GST control)"
same,binding signal,[12],"1.03 fold enrichment (6-mer frequency, TF over GST control)"
same,binding signal,[13],"1.04 fold enrichment (6-mer frequency, TF over GST control)"
